Experimental data taken from ChEMBL document CHEMBL3988442, “University of Dundee, Small-Polar-MMV Screening Library” (2021).
Out of some 38,000 compounds screened, about 1,200 (3.2%) showed an effect of 50% or more. The median lay at about -58%. This is one part of a sample in which strong results are shown more often than they occur.

tested on: Plasmodium falciparum; experiment: Calibr Malaria Delayed Death Assay SOP; type: functional, organism-based; parameters: scale not given: in the data most compounds retested in dose-response had high values; conditions: concentration 4.99e-06 (unit not given; other assays of the set use mol/L)

In order of rising “Percent Effect” value:
1. O=c1c(NCc2ccco2)c(NCC(O)CN2CCOCC2)c1=O (stereo not drawn)  -219.4%
2. O=C1c2cnc(N3CCCCC3)nc2CN1c1ccc2c(c1)OCO2  -196%
3. CN(C)C(=O)CN1CCC2(CCN(C(=O)N3CCCC3)CC2)C1=O  -157.2%
4. CC1(C)CCN1C(=O)c1cc(F)cc2[nH]cnc12  -143.1%
5. O=C1NCCCCC1NCc1csc(-c2ccsc2)n1 (stereo not drawn)  -129.5%
6. CCOc1cc(C(=O)NS(=O)(=O)c2cccc(C#N)c2)ccc1OC  -127.1%
7. O=C(Nc1cn[nH]c1)NC1CCN(c2ccccc2OC(F)F)C1 (stereo not drawn)  -124.3%
8. O=C(NC[C@H]1CCCC[C@H]1O)c1ccc2nc(-c3ccco3)[nH]c2c1  -121.1%
9. COc1ccc(S(=O)(=O)NCCn2cnc(C)cc2=O)cc1C  -119.1%
10. COc1ccc(C)cc1CC(=O)NC1(C#N)CCOCC1  -117.4%
11. Cc1nc(C2CCCN2C(=O)CCOCc2ccccc2)no1 (stereo not drawn)  -117.2%
12. O=C(O)Cn1nc(C2CC2)c2c(-c3ccco3)ccnc21  -116%
13. N#Cc1ccccc1CN1CCc2sccc2C1  -109.2%
14. COc1ncnc2c1CCN(Cc1cccs1)CC2.O=C(O)C(F)(F)F  -104.3%
15. CNC(=O)N1CCCCC1c1nnc2n1CCCC2 (stereo not drawn)  -92.12%
16. O=C(CCn1ccc2ccc(Br)cc21)/N=c1\[nH]nc(C2CCCO2)s1 (stereo not drawn)  -91.4%
17. COc1ccc(CCC(C)Nc2cccc(SC)c2)cc1 (stereo not drawn)  -91.4%
18. CC(CNC(=O)c1ccco1)N1CCc2sccc2C1 (stereo not drawn)  -89.83%
19. COCCNC(=O)C1CN(C(N)=O)Cc2ccnn2C1 (stereo not drawn)  -83.21%
20. CC(C(=O)Nc1ccc(N2CCCCC2)nc1)n1ccnc1 (stereo not drawn)  -81.15%
21. COCCN1CCc2ncnc(OC(C)C)c2CC1.O=C(O)C(F)(F)F  -76.73%
22. O=C(O)c1coc(COc2cccc3cnccc23)n1  -75.43%
23. CCc1nnc(CN2CCCCC2Cn2cncn2)o1 (stereo not drawn)  -69.23%
24. O=C(O)C(F)(F)F.c1cnc(N2C[C@@H]3COC[C@]3(COCC3CCCC3)C2)nc1  -62.66%
25. O=C(NC[C@H]1CCCC[C@H]1O)c1cccc2[nH]c(-c3cccs3)nc12  -57.07%
26. COc1ccc(C(C)NCc2ccnn2C)cc1Cn1cccn1 (stereo not drawn)  -53.25%
27. Cc1cccc(CN(C(=O)CCn2cncn2)C(C)C)c1  -52.83%
28. O=C(CCc1nc2cc(Br)cnc2[nH]1)NCCCN1CCOCC1  -51.18%
29. O=C(N1CCSCC1)C1(O)Cc2ccccc2C1  -49.25%
30. O=C(NC1CCCC1)C1Cc2nc(-c3ccsc3)sc2N1CC1CC1 (stereo not drawn)  -48.35%
31. c1coc(CN2CCc3ncnc(C4CCOC4)c3CC2)c1 (stereo not drawn)  -48.34%
32. O=C(NC1CCN(c2ccccc2OC(F)F)C1)c1cccnc1 (stereo not drawn)  -43.56%
33. Cc1cc(CN2CCN(Cc3cc(C#N)ccc3F)CC2)no1  -43.24%
34. CC(c1ccc(S(C)(=O)=O)cc1)N(C)C(=O)c1ccccc1I (stereo not drawn)  -43.05%
35. Cc1noc(C)c1CNc1c(N2CCCC2)cccc1N1CCCC1  -39.5%
36. COc1cccc(CN(C)Cc2cc(C#N)ccc2F)c1OC  -37.67%
37. O=C(c1ccnc(N2CCOC(C(F)(F)F)C2)c1)N1CCCC1 (stereo not drawn)  -34.44%
38. COc1ccc(OC)c(CN2CCN(Cc3cscn3)CC2)c1  -31.14%
39. CCNc1nc(C)c(C(=O)N(C)Cc2nc(CC)no2)s1  -30.42%
40. Cn1ccnc1CN(Cc1cccnc1)CC1CCCO1 (stereo not drawn)  -29.26%
41. O=S(=O)(Nc1cnn(C2CCOCC2)c1)c1ccc(Br)cc1  -25.25%
42. CC(C)OCc1nn(C)c2c1CCN(CC1CC1)C2.O=C(O)C(F)(F)F  -24.03%
43. Cc1nc(C)c2c(n1)CCN(Cc1ccco1)CC2  -20.07%
44. COc1ccc(C(C)NCc2scnc2C)cc1Cn1cccn1 (stereo not drawn)  -18.73%
45. O=C(O)Cn1nc(C2CC2)c2c(-c3cccs3)ccnc21  -11.75%
46. COc1cccc(CN(C)Cc2ccccc2C#N)c1OC  -10.45%
47. O=C(N1CCN(CCO)CC1)C1(O)Cc2ccccc2C1  -7.059%
48. Cc1ccc(CN2CCc3ncnc(OC(C)C)c3CC2)s1.O=C(O)C(F)(F)F  -2.65%
49. CNC(=O)CS(=O)(=O)NC1CCC(C)CC1 (stereo not drawn)  0.5939%
50. O=C(Nc1ccccn1)NC1CCN(c2ccccc2OC(F)F)C1 (stereo not drawn)  9.794%
51. O=C(c1coc(COc2cccc3cnccc23)n1)N1CCCCCC1  16.31%
52. O=C(Nc1cccnc1)NC1CCN(c2ccccc2OC(F)F)C1 (stereo not drawn)  16.84%
53. COc1ccccc1N1CCC(NCc2c(C)noc2C)C1 (stereo not drawn)  24.81%
54. CCC(CC)CN1CCN(CC(=O)Nc2ccc3nsnc3c2)CC1  27.19%
55. COc1ccc(C(C)NCc2cccs2)cc1Cn1cccn1 (stereo not drawn)  28.81%
56. CC(C)Oc1ncnc2c1CCN(Cc1ccoc1)CC2.O=C(O)C(F)(F)F  29.43%
57. O=c1[nH]c(NC2CCCC2)nc2nccc(-c3cccs3)c12  55.34%
58. O=C(N1CCc2ccccc2CC1)C1(O)Cc2ccccc2C1  56.27%
59. NCC(c1ccccc1)N1CCc2sccc2C1 (stereo not drawn)  56.94%
60. CC(C)Oc1ncnc2c1CCN(Cc1ccco1)CC2.O=C(O)C(F)(F)F  60.03%
61. Cc1noc(C)c1CNC1CCN(c2ccccc2OC(F)F)C1 (stereo not drawn)  63.44%
62. O=C(Nc1ccncc1)NC1CCN(c2ccccc2OC(F)F)C1 (stereo not drawn)  64.77%
63. O=c1[nH]c(NC2CCCC2)nc2nccc(-c3ccsc3)c12  67.56%
64. Cc1c(CNC2CCN(c3ccccc3OC(F)F)C2)cnn1C (stereo not drawn)  69.48%
65. CC(C)Oc1ncnc2c1CCN(Cc1ccc(F)cc1)CC2.O=C(O)C(F)(F)F  69.87%
66. COc1ccc(C(C)NCc2cscn2)cc1Cn1cccn1 (stereo not drawn)  71.39%
67. O=c1[nH]c(NC2CCCC2)nc2nccc(-c3ccco3)c12  71.56%
68. COc1ccc(C(C)NCc2ccsc2)cc1Cn1cccn1 (stereo not drawn)  71.68%
